The source of these data is PubChem BioAssay (NCATS).

Molecules are shown by their SMILES. Inconclusive results are not listed. A number with no mark means an inactive call. Calls of active or inactive are those of the source. Calls follow the shape of the full dose curve.
% is scaled to controls: 0 for no effect and ±100 for the full control effect.

In the assay the target is Nucleoprotein (Lymphocytic choriomeningitis virus (strain Armstrong)) (UniProt P09992). In words: qHTS for Inhibitors of the Functional Ribonucleoprotein Complex (vRNP) of Lymphocytic Choriomeningitis Arenaviruses (LCMV): LCMV Primary Screen - GLuc reporter signal (AID 1347086). Also: nearly all actives have a fitted effect of over 70% in size. The settings on record: LCMV minigenome vRNP cell assay, Gaussia luciferase reporter; series mostly up to 57.5 µM; activity change, negative = inhibition: at the top concentration. For orientation: Quantitative high-throughput screening tests each substance at several concentrations.
Chain of Nucleoprotein (Lymphocytic choriomeningitis virus (strain Armstrong)) (P09992 whole entry, looked up): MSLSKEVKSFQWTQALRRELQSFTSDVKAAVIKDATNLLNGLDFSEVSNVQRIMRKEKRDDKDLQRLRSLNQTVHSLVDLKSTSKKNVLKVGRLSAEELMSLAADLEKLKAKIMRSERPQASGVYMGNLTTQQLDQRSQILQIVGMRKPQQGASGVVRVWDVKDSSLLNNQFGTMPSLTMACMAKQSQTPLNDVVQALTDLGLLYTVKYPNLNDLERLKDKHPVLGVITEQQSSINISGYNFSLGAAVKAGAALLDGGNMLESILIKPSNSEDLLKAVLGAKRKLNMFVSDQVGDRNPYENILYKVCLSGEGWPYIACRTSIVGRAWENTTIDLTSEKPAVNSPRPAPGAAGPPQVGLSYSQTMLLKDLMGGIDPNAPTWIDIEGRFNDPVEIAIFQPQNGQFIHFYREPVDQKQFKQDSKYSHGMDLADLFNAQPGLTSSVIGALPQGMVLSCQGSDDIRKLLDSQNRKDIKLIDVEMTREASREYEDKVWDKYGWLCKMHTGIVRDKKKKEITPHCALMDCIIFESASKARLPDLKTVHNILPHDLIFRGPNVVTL
On to `CCCCN(CCN(CCCC)C(=O)N1CCOCC1)C(=O)N1CCOCC1`, for which the “activity change, negative = inhibition” value was -1.9%.
In the case of `CC(=O)[C@@]1(O)CC[C@H]2[C@@H]3CCC4=CC(=O)CC[C@]4(C)[C@H]3CC[C@@]21C`, the Potency entry is “inactive”.
`O=C(c1cc(O)c(O)c(O)c1)c1ccc(O)c(O)c1O`: the “activity change, negative = inhibition” value was -0.971%.
`C[C@H]1COc2c(C3(N)CC3)c(F)cc3c(=O)c(C(=O)O)cn1c23`: the “activity change, negative = inhibition” value was 18.5%.
On to `CC(Cc1cccc(C(F)(F)F)c1)NCCOC(=O)c1ccccc1` (configuration not stated), for which the “activity change, negative = inhibition” value was 8.45%.
Regarding `CCCCC(=O)O[C@]1(C(=O)CO)[C@@H](C)C[C@H]2[C@@H]3CCC4=CC(=O)C=C[C@]4(C)[C@@]3(F)[C@@H](O)C[C@@]21C`, the “activity change, negative = inhibition” value is 38.7%.
For the compound `CN(C)[C@@H]1C(=O)C(C(=O)NCN2CCCC2)=C(O)[C@@]2(O)C(=O)C3=C(O)c4c(O)cccc4[C@@](C)(O)C3C[C@@H]12` (some centres not stated), the “activity change, negative = inhibition” value was 0.933%.
As for `O=c1[nH]sc2cc(Cl)ccc12`, the “activity change, negative = inhibition” value is -88%.
`Cc1cc(C(C)(C)C)cc(C)c1CC1=NCCN1`: the Potency result is “inactive”.
Turning to `N[C@H](C(=O)O)[C@@H](O)c1ccc(O)c(O)c1`, the “activity change, negative = inhibition” value is 9.06%.
With `N[C@@H](CSSC[C@H](N)C(=O)O)C(=O)O`, the activity change, negative = inhibition is 13.5% [at 0.757 µM].
Same read-out and setting: then `CC(C)(C)CC(C)(C)c1ccc(O)c(Cc2ccc(Cl)cc2Cl)c1`, with 8.81%; and `CC(C)CCCC(C)N` (configuration not stated), with -6.92%.
Still for that read-out and setting: then `Cc1ccc(CCn2c3c(c4cc(Cl)ccc42)CN(C)CC3)cn1`, with -17.7%; and `CC(C)NC(=O)c1ccc(C=O)cc1`, with 6.84%.
As to `CNC1CCCN(c2c(F)cc3c(=O)c(C(=O)O)cn(C4CC4)c3c2OC)C1` (configuration not stated), the Potency result is “inactive”.
For `CC(=O)OCC(=O)[C@@]1(O)CCC2C3CCC4=CC(=O)CC[C@]4(C)C3[C@@H](O)C[C@@]21C` (some centres not stated), the Potency entry is “inactive”.
